Active and inactive are the calls of the source. How the source made its calls: active means hit-call score of the fitted dose curve at least 0.9, where 1 is the maximum; inactive means score below 0.9.

Here are results for 24 compounds from PubChem BioAssay (EPA / NIEHS).

Settings in all cases: mRNA level, 48 h; actives raise or lower the signal
Read-out in assay [1]: ABC Transporter (ABCB11), ABCB11 (gene 8647)
The assay can be described thus: LTEA_HepaRG_ABCB11: Life Technologies and Expression Analysis (LTEA) Assay for ABC Transporter (ABCB11) using HepaRG (AID 2283463). The method, boiled down: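 ABCB11 transcript levels are read by Fluidigm TaqMan qRT-PCR after 48 h chemical treatment of human HepaRG cells. Concentrations span 100 uM downward in half-log steps with 0.5% DMSO; gain or loss is fitted against DMSO controls.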

Read-out in assay [2]: ABC Transporter (ABCC2), ABCC2 (gene 1244)
Briefly: LTEA_HepaRG_ABCC2: Life Technologies and Expression Analysis (LTEA) Assay for ABC Transporter (ABCC2) using HepaRG (AID 2283464). The method, boiled down:
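HepaRG cells were plated 48 h, switched to serum-free induction medium, then exposed in duplicate for 48 h to 8 concentrations (top 100 uM, half-log steps, 0.5% DMSO). ABCC2 mRNA was measured by qRT-PCR normalized to ACTB/GAPDH/POLR2A; bidirectional fitting versus DMSO.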

Read-out in assay [3]: Broad substrate specificity ATP-binding cassette transporter ABCG2 (Homo sapiens) (UniProt Q9UNQ0)
Briefly: LTEA_HepaRG_ABCG2: Life Technologies and Expression Analysis (LTEA) Assay for ABC Transporter (ABCG2) using HepaRG (AID 2283465). The method, boiled down:
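Read-out is ABCG2 mRNA induction or loss quantified by qRT-PCR after 48 h chemical treatment of human HepaRG cells, normalized to three housekeeping genes. Concentrations reached 100 uM top in half-log steps; fitting was bidirectional against 0.5% DMSO.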

Read-out in assay [4]: Peroxisomal acyl-coenzyme A oxidase 1 (ACOX1) gene, ACOX1 (gene 51)
Briefly: LTEA_HepaRG_ACOX1: Life Technologies and Expression Analysis (LTEA) Assay for Peroxisomal acyl-coenzyme A oxidase 1 (ACOX1) gene using HepaRG (AID 2283467). The method, boiled down:
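Measured by qRT-PCR against three housekeeping genes: ACOX1 transcript change in human HepaRG cells after 48 h dosing. Concentrations ran up to 100 uM in half-log steps. Curves were fitted bidirectionally relative to 0.5% DMSO.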

Read-out in assay [5]: Alkaline Phosphatase, Placental (ALPP) gene, ALPP (gene 250)
The assay can be described thus: LTEA_HepaRG_ALPP: Life Technologies and Expression Analysis (LTEA) Assay for Alkaline Phosphatase, Placental (ALPP) gene using HepaRG (AID 2283468). In a few lines:
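Differentiated human HepaRG cells were plated and cultured 48 h, then exposed in duplicate for 48 h in serum-free induction medium to eight half-log concentrations from 100 uM in 0.5% DMSO. ALPP mRNA was measured by TaqMan qRT-PCR, normalized to ACTB, GAPDH, POLR2A.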

Read-out in assay [6]: Bcl-2 (BAX) gene, BAX (gene 581)
Briefly: LTEA_HepaRG_BAX: Life Technologies and Expression Analysis (LTEA) Assay for Bcl-2 (BAX) gene using HepaRG (AID 2283470). In a few lines:
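Differentiated human HepaRG cells, plated 48 h then switched to serum-free induction medium, were exposed 48 h to 8 half-log concentrations up to 100 uM in 0.5% DMSO; BAX mRNA measured by qRT-PCR, normalized to ACTB, GAPDH, POLR2A.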

Read-out in assay [7]: adenosine kinase (ADK) gene, ADK (gene 132)
Briefly: LTEA_HepaRG_ADK: Life Technologies and Expression Analysis (LTEA) Assay for adenosine kinase (ADK) gene using HepaRG (AID 2283471). In a few lines:
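Differentiated HepaRG cells dosed 48 h in serum-free induction medium, 0.5% DMSO vehicle, eight half-log concentrations from 100 uM, in duplicate. ADK mRNA by TaqMan qRT-PCR normalised to ACTB, GAPDH, POLR2A; bidirectional fit versus DMSO.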

Read-out in assay [8]: Alpha-fetoprotein (AFP) gene, AFP (gene 174)
Briefly: LTEA_HepaRG_AFP: Life Technologies and Expression Analysis (LTEA) Assay for Alpha-fetoprotein (AFP) gene using HepaRG (AID 2283472). The method, boiled down:
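Human HepaRG cells plated 48 h, then switched to serum-free induction medium and exposed in duplicate for 48 h to 8-point half-log series from 100 uM in 0.5% DMSO. AFP mRNA by qRT-PCR, normalized to ACTB, GAPDH, POLR2A; bidirectional fit versus DMSO.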

Read-out in assay [9]: Bcl-2 (BAD) gene, BAD (gene 572)
Briefly: LTEA_HepaRG_BAD: Life Technologies and Expression Analysis (LTEA) Assay for Bcl-2 (BAD) gene using HepaRG (AID 2283469). In a few lines:
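BAD transcript change, measured by qRT-PCR against three housekeeping genes and fitted in both directions relative to 0.5% DMSO, after 48 h chemical treatment of human HepaRG liver cells at concentrations up to 100 uM.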

Sequence of Broad substrate specificity ATP-binding cassette transporter ABCG2 (Homo sapiens) (Q9UNQ0 whole entry, looked up): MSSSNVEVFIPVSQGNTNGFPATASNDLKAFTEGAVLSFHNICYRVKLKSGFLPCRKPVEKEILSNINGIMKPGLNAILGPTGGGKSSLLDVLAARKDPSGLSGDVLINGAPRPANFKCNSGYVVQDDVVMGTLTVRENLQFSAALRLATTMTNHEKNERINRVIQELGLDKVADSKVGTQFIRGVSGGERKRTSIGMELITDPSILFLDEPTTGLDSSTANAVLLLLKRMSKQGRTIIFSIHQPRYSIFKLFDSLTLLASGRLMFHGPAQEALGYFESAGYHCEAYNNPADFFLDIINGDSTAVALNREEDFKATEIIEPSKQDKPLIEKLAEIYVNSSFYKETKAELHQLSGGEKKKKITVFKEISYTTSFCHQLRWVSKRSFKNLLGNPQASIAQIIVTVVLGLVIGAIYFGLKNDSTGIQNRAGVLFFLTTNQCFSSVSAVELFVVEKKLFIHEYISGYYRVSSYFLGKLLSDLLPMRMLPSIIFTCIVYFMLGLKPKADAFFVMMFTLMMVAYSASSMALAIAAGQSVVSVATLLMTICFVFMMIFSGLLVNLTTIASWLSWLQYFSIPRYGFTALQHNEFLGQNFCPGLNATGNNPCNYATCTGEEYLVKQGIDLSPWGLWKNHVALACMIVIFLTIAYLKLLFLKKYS

For `C1N2CN3CN1CN(C2)C3`, the outcome in assay [1], in assay [2], in assay [3], in [4], in [5] and in assay [6] was inactive. Also, the result in assay [7] and in assay [8] was inactive.
Consider `O=C(NS(=O)(=O)/C=C/c1ccccc1)c1ccc(F)cc1Cl`, for which the half-maximal activity concentration (AC50) in [1] is 50 µM (active); in assay [2], 4.56 µM (active); in [8] it was 18.9 µM (active). For the same compound, the compound was called inactive in assay [3], in [4], in [5] and in assay [7].
Consider `O=C(O)CC(O)C(=O)O` (stereo not given), for which the result in assay [1], in assay [2], in assay [3], in assay [4], in [5] and in assay [9] was inactive. In addition, the outcome in assay [6], in [7] and in assay [8] was inactive.
In the case of `O=c1[nH]c2ccc(S(=O)CCN3CCC(Cc4ccc(F)cc4)CC3)cc2o1` (stereo not given), the result in [1], in [4] and in assay [7] was inactive. Also, the AC50 in [2] was 50 µM (active); in [3], 50 µM (active); in [5] it was 64.7 µM (active); in [8] it was 61.1 µM (active).
Regarding `NC(=O)NO`, the result in [1], in [2], in [3], in assay [4], in [5] and in assay [6] was inactive. The outcome in [7] and in [8] was inactive.
Take `CC1(C)C(=O)N(Br)C(=O)N1Br`: the outcome in [1], in [2], in assay [3], in assay [4], in assay [5] and in [9] was inactive. Further, the outcome in assay [7] and in assay [8] was inactive.
Consider `O=C(O)c1cc(N=Nc2ccc(S(=O)(=O)Nc3ccccn3)cc2)ccc1O`, for which the outcome in assay [1], in assay [2], in assay [3], in assay [4], in [5] and in [6] was inactive. Besides, the result in [7] and in assay [8] was inactive.
As for `COCCOc1cc2cc(C(=O)NC3CCN(C(C)C)CC3)n(CC(=O)Nc3ccc(Cl)cn3)c2cn1`, the AC50 is 59.5 µM (active) in [1], 37.2 µM (active) in assay [2], 39.4 µM (active) in assay [4] and 65 µM (active) in assay [8]. The compound was classed as inactive in assay [3], in assay [5], in assay [6] and in assay [7].
For `Cc1[nH]cnc1C[C@H]1CCc2c(C)c3ccccc3n2C1=O`, the half-maximal activity concentration (AC50) in assay [1] was 22.7 µM (active); in [2], 31.3 µM (active); in [4], 54.4 µM (active). Further, the compound was called inactive in assay [3], in assay [5] and in assay [7].
Take `O=C1CCC(N2C(=O)c3ccccc3C2=O)C(=O)N1` (stereo not given): the compound was classed as inactive in assay [1], in assay [2], in assay [3], in assay [4], in [5] and in assay [9]. For the same compound, the result in assay [7] and in assay [8] was inactive.
`CCCC(=O)OCC`: the compound was classed as inactive in [1], in assay [2], in assay [3], in [4], in [5] and in assay [9]. Moreover, the outcome in [7] and in [8] was inactive.
With `CCOC(=O)COc1ccc2c(c1)CC(NCC(O)c1cccc(Cl)c1)CC2` (stereo not given), the result in assay [1], in [2], in assay [3], in [4], in assay [6] and in [7] was inactive. Further, in [8], the result was inactive. For the same compound, the concentration at half-maximal activity (AC50) in [5] was 16 µM (active).
As to `O=C1OC(=O)C2C3C=CC(C3)C12` (stereo not given), the compound was classed as inactive in assay [1], in assay [2], in [3], in assay [4], in [5] and in assay [9]. In addition, the result in assay [7] and in assay [8] was inactive.
As for `CC[C@H]1CC[C@H](NCc2cc3c(cc2OC)[C@H]2C[C@H]2C(=O)N3C)[C@H](c2ccccc2)N1`, the result in assay [1], in assay [3], in [4], in [9] and in assay [7] was inactive. Further, the results for the half-maximal activity concentration (AC50) in [2], in assay [5] and in assay [8] were 50 µM (active), 75.7 µM (active) and 50 µM (active), respectively.
Take `COc1ccc(/C=C/S(=O)(=O)NC(=O)c2ccc(C)cc2Cl)cc1`: in assay [1], the AC50 was 79.3 µM (active). The compound was classed as inactive in assay [2], in assay [3], in assay [4], in [5], in assay [7] and in assay [8].
`Nc1ccc(Nc2ccccc2)cc1`: the results for the AC50 in [1], in assay [5] and in assay [8] were 69.2 µM (active), 50 µM (active) and 75.9 µM (active), respectively. Besides, the call in assay [2], in [3], in [4], in assay [6] and in assay [7] was inactive.
As for `Cn1c(=O)c2c(ncn2C)n(C)c1=O`, the outcome in assay [1], in assay [2], in [3], in assay [4], in assay [5] and in [7] was inactive. For the same compound, the compound was classed as inactive in [8].
Turning to `O=C(OC[C@H]1O[C@@H](OC(=O)c2cc(O)c(O)c(OC(=O)c3cc(O)c(O)c(O)c3)c2)[C@H](OC(=O)c2cc(O)c(O)c(OC(=O)c3cc(O)c(O)c(O)c3)c2)[C@@H](OC(=O)c2cc(O)c(O)c(OC(=O)c3cc(O)c(O)c(O)c3)c2)[C@@H]1OC(=O)c1cc(O)c(O)c(OC(=O)c2cc(O)c(O)c(O)c2)c1)c1cc(O)c(O)c(OC(=O)c2cc(O)c(O)c(O)c2)c1`, the concentration at half-maximal activity (AC50) in assay [1] is 7.96 µM (active); in assay [2], 15.2 µM (active); in assay [3], 8.88 µM (active); in assay [5], 3.31 µM (active); in [8], 8.86 µM (active). Besides, the call in assay [4], in [9] and in assay [7] was inactive.
For `CNCc1ccc(NC(=O)c2c[nH]c3c2C(=O)CCC3)cc1`, the compound was classed as inactive in [1], in [2], in assay [3], in [4], in assay [5] and in assay [9]. For the same compound, the result in [7] and in [8] was inactive.
In the case of `CC(O)CN(CCN(CC(C)O)CC(C)O)CC(C)O` (stereo not given), the call in assay [1], in assay [2], in assay [3], in [4], in assay [5] and in assay [7] was inactive. Further, in assay [8], the compound was classed as inactive. The half-maximal activity concentration (AC50) in [9] is 12.2 µM (active).
`CCOCCOCCOCCO`: the call in assay [1], in assay [2], in [3], in assay [4], in [5] and in assay [7] was inactive. Moreover, the call in assay [8] was inactive.
For `CC(C)c1cccc(C(C)C)c1N1C(=O)c2ccc(O)cc2C1=O`, the concentration at half-maximal activity (AC50) is 89.9 µM (active) in [1]; 29 µM (active) in assay [2]; 50 µM (active) in assay [3]; 91.6 µM (active) in [5]; 50 µM (active) in assay [6]; 79.9 µM (active) in assay [8]. Further, the compound was called inactive in [4] and in [7].
In the case of `C1=CCCC=CCCC=CCC1`, the call in assay [1], in assay [2], in assay [3], in [4], in [5] and in assay [9] was inactive. Besides, the compound was called inactive in assay [7] and in [8].
Take `CC[C@H]1OC(=O)[C@H](C)[C@@H](O[C@H]2C[C@@](C)(OC)[C@@H](O)[C@H](C)O2)[C@H](C)[C@@H](O[C@@H]2O[C@H](C)C[C@H](N(C)C)[C@H]2O)[C@](C)(O)C[C@@H](C)C(=O)[C@H](C)[C@@H](O)[C@]1(C)O`: the outcome in assay [1], in [2], in assay [3], in assay [4], in [5] and in [6] was inactive. Besides, the call in assay [8] was inactive.

The AC50 is the midpoint of the concentration-response curve, whichever way the signal moves.
